Tau fluor cs = counter-screen for tau fibril formation inhibitors | 280,000 tested, 0.93% active | Potency, µM (titrated, usually from 57.7 µM) | AID 1463 | tau K18 P301L Alexa594 fluorescence, heparin fibrillization; note: nearly all actives have a fitted effect of over 55% in size
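Human K18 P301L tau (15 uM unlabeled plus 0.24 uM Alexa 594-labeled, final) in 100 mM sodium acetate pH 7 was mixed with compound and 20 uM heparin and incubated 6 hr at 37 C.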
GoLoco inh red = inhibitors of human Gai1-RGS12 GoLoco interaction (red fluorophore); Potency, µM (top dose mostly 61.6 µM), actives largely listed as inhibitors; 230,000 tested, 0.44% active; Gai1:RGS12 GoLoco peptide FP, rhodamine, 10 min; AID 880; P63096; active = well fitted inhibition curve with a large enough effect, not every such curve was filed as active; inactive = no such curve, though single readings can be large or run the other way; note: nearly all actives have a fitted effect of over 30% in size
Target sequence (P63096 whole entry, looked up): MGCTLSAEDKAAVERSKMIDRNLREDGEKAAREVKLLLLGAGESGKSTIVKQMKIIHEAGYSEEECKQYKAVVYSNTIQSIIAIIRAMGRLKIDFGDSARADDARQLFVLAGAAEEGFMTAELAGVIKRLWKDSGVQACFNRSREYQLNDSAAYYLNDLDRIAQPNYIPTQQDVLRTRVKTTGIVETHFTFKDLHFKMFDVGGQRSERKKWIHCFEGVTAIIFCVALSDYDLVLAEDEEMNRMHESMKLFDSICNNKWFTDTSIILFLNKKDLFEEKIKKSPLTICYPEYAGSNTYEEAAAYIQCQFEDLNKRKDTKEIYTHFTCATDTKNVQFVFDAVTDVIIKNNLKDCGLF
Tau ThT inhib = blocks human tau fibril formation measured by thioflavin T; P10636; recombinant tau K18 P301L, heparin-induced fibrillization, ThT fluorescence; AID 1460; 270,000 tested, 2.1% active; Potency, µM (series often up to 57.4 µM), actives largely listed as inhibitors; note: nearly all actives have a fitted effect of over 55% in size
Target sequence (P10636 561-689 P618L limits assumed): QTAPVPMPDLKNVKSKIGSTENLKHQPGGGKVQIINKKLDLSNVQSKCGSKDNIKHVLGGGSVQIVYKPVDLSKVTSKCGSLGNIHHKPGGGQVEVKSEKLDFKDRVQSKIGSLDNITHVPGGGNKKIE
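ThT emission at 510 nm, taken 1 hr after adding 30 uM dye, quantifies aggregates formed when 20 uM heparin acts on human tau K18 P301L for 6 hr at 37 C.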
Tau fibril FP = blocks human tau fibril formation measured by polarization; 280,000 tested, 0.39% active; K18 P301L tau heparin fibrillization, Alexa594 FP, 6 h; Potency, µM (titrated, usually from 57.7 µM), actives largely listed as inhibitors; P10636; note: nearly all actives have a fitted effect of over 55% in size
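Recombinant K18 P301L […], labeled with Alexa 594 at 0.24 uM over 15 uM unlabeled; heparin inducer 20 uM final; 37 C, 6 hr; FP endpoint.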
TRb SRC2 PPI = disrupts binding of human TR beta to SRC2 | TRbeta-SRC2 peptide binding, fluorescence polarization; receptor liganded with 1 µM T3 | P10828 | 280,000 tested, 0.065% active | Potency, µM (series often up to 106 µM), hits mostly inhibitors; note: nearly all actives have a fitted effect of over 50% in size
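Human TRb ligand-binding domain (0.6 uM) is mixed with 20 nM Texas Red SRC2 peptide and 1 uM T3; after compound addition and 5 hr at ambient temperature, polarization is measured and normalized to unbound and bound controls.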
TexasRed fluor = counter-screen for TRb-SRC2 inhibitors: fluorescence interference; Potency, µM (doses to about 106 µM); 280,000 tested, 0.29% active; AID 1479; TRb/SRC2 Texas Red total fluorescence interference; active = well fitted curve in either direction with a large enough effect; inconclusive = small, poorly fitted or top-dose-only effect
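Human TRb ligand-binding domain at 0.6 uM with 20 nM Texas Red SRC2 peptide in Tris buffer containing 1 uM T3 and 5% DMSO, incubated with compound 5 h at ambient temperature. Total fluorescence (555/632 nm) calculated as parallel + 2 × perpendicular.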
Large screens that a line does not name were inactive; [ ] = dose if it differs, or a comment. Hits are enriched below; roughly 3.2% of the tested compounds scored in any of these assays. Unless noted, calls come from the whole dose curve; as a rule, active = well fitted curve in the direction sought with a large enough effect; inconclusive = small, poorly fitted or top-dose-only effect, or another doubt; inactive = no such curve, though single readings can be large; an effect the other way counts as inactive or inconclusive.

Cc1cc(/C=C2\SC(=S)N(C)C2=O)c(C)n1-c1cccc(O)c1	Tau fluor cs 10µM[quencher], Tau ThT inhib 7.9µM
O=[N+]([O-])c1cccc(C2Nc3cccc4cccc(c34)N2)c1	Tau fluor cs inconclusive, Tau ThT inhib inconclusive
COc1ccc(OC)c(NC(=O)c2c(NCc3ccc(C)o3)sc3c2CCCCC3)c1	Tau fluor cs inconclusive, Tau ThT inhib 25µM, Tau fibril FP inconclusive (no result: GoLoco inh red)
Cc1ccc(NC(=O)C(Cc2c[nH]c3ccccc23)NC(=O)OCC(C)C)cc1 (stereo unspecified)	Tau fluor cs 20µM[quencher] (no result: GoLoco inh red)
O=C(O)CCN1C(=O)C(=C2CCCCCC2)SC1=S	none
CCOC(=O)c1cc2n(c1/N=C/N(C)C)-c1ccccc1C2=O	Tau fluor cs inconclusive, GoLoco inh red 25.1µM, Tau ThT inhib 25.1µM, Tau fibril FP 25.1µM
CCCn1c(-c2ccc(F)cc2)nc2c(NCCCCN(C)C)nc(C)nc21	none
Cc1ccsc1C1NC(=O)c2c(sc3c2CCCC3)N1 (stereo unspecified)	Tau ThT inhib 3.16µM, Tau fibril FP inconclusive
O=C(Cc1ccccc1)Nn1c(O)c(/C=C2\C=Nc3ccccc32)sc1=S	Tau fluor cs 7.9µM[quencher], Tau ThT inhib 2.5µM, Tau fibril FP inconclusive
COC(=O)[C@@H]1[C@@H](C)N(CCc2cc(OC)c(OC)c(OC)c2)C(=O)N[C@H]1c1ccccc1	none
CC12CCC=CC1C(c1ccc3ccccc3c1C=Cc1ccccc1)N(Cc1ccccc1)C2=O (stereo unspecified)	none (no result: Tau fluor cs, GoLoco inh red, Tau ThT inhib, Tau fibril FP)
O=C(N/N=C/c1cccc([N+](=O)[O-])c1)c1nc2ccccc2c(=O)[nH]1	none
CCCCCSc1nc2sc3c(c2c(=O)n1-c1ccc(OC)cc1)CCN(C(C)=O)C3	Tau ThT inhib inconclusive, TRb SRC2 PPI inconclusive, TexasRed fluor 22µM[quencher] (no result: GoLoco inh red)
Cc1nc(N)sc1-c1csc(N(C)c2ccc(O)cc2)n1	Tau fluor cs inconclusive, Tau ThT inhib 15.8µM, Tau fibril FP inconclusive
O=C1C[C@@H](c2ccccc2Cl)N1S(=O)(=O)c1ccccc1[N+](=O)[O-]	none (no result: Tau fluor cs, GoLoco inh red, Tau ThT inhib, Tau fibril FP)
O=C(CSc1nnc(-c2cccnc2)o1)c1cc2ccccc2oc1=O	Tau ThT inhib inconclusive
Clc1ccc(/C=N/NC2=Nc3cccc4cccc2c34)cc1	Tau ThT inhib 2.8µM
O=C(COC(=O)c1ccc(O)cc1)Nc1cccc(S(=O)(=O)NC2=NCCCCC2)c1	none
COc1cc(/C=N/NC(=O)C(Cc2c[nH]c3ccccc23)NC(=O)OCc2ccccc2)cc([N+](=O)[O-])c1O (stereo unspecified)	Tau fluor cs inconclusive, Tau ThT inhib 13µM, Tau fibril FP inconclusive
O=C(CCCc1ccccc1)N1CCN(c2ccc([N+](=O)[O-])cc2)CC1	Tau ThT inhib 2.2µM
C=C[C@@]1(C)CC[C@H]2C(=CC[C@@H]3[C@]2(C)CCC[C@@]3(C)C(=O)O)C1	none (no result: Tau fluor cs, GoLoco inh red, Tau ThT inhib, Tau fibril FP)
CC1CCN(S(=O)(=O)c2ccc3nc(Nc4cccc(F)c4)ccc3c2)CC1	Tau fluor cs inconclusive, Tau fibril FP 13µM (no result: GoLoco inh red)
CC1(C)OC[C@@H]2O[C@H](n3cnc4c(N)nc(Cl)nc43)[C@@H](OS(C)(=O)=O)[C@@H]2O1	none (no result: Tau fluor cs, Tau ThT inhib, Tau fibril FP, TRb SRC2 PPI, TexasRed fluor)
CN(CC(=O)Nc1cccc(Cl)c1)S(=O)(=O)c1ccc2[nH]c3c(c2c1)CCCC3	Tau fluor cs 14.1µM[quencher] (no result: GoLoco inh red)
CCOc1cc(Br)cc(C2NC(=O)c3c(sc4c3CCN(C)C4)N2)c1O (stereo unspecified)	Tau ThT inhib 15.8µM (no result: GoLoco inh red)
COc1ccc(-c2ccc(C)cc2)cc1C1C2C=CCC(C)C2C(=O)N1Cc1ccccc1 (stereo unspecified)	none (no result: Tau fluor cs, GoLoco inh red, Tau ThT inhib, Tau fibril FP)
Cc1[nH]nc2c1C(c1ccc(-c3ccccc3C#N)o1)C(C#N)=C(N)O2 (stereo unspecified)	Tau ThT inhib 15.8µM (no result: GoLoco inh red)
CC(C)c1ccc(/C(C(=O)O)=C(\O)C(=O)O)cc1	none (no result: Tau fluor cs, Tau ThT inhib, Tau fibril FP, TRb SRC2 PPI, TexasRed fluor)
CCCCN(CC)c1nc(-c2ccccc2F)nc2ccccc12	none (no result: GoLoco inh red)

From PubChem
